Shown are actives, neighbours in structure and some others; about 2.6% of the full set was active somewhere.
ABCB6 inh 2: blocks the human ABCB6 transporter; Q9NP58; K562-ABCB6 porphyrin accumulation, flow cytometry, 1 h; active compounds read low; fluorescence ratio to DMSO, % at 10 µM; 360,000 tested, 0.19% active;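 active means fluorescence ratio to DMSO below 75%, the collection mean minus 3 SD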;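 further: signal is porphyrin accumulated inside mitochondria; lower ratio means ABCB6 inhibition with less porphyrin fluorescence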
AI-2 QS modul: modulators of Vibrio harveyi AI-2 quorum sensing system. Vibrio harveyi JMH597 AI-2 luminescence/OD600 ratio, 9 h; active compounds read low; strain lacks LuxN and CqsS sensors; 0 = neutral-control median. activity change, % at 7.5 µM. 300,000 tested, 0.4% active; in the data active means activity change below about -75%, passing the limit was not always enough;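 further: luminescence divided by OD600 gain over 9 h not by final OD600 alone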
PHOSPHO1 block: inhibitors of human PHOSPHO1 phosphatase. Q8TCT1. recombinant PHOSPHO1, absorbance phosphatase assay. inhibition, % at 13.3 µM. 290,000 tested, 1.1% active. AID 1565; in the data active means inhibition above about 60%
PABP polyA inh: PABP-poly(A) binding inhibition | P11940 | PABP-poly(A) RNA binding, fluorescence polarization | calls only at 35 µM | 290,000 tested, 1% active;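 further: calls also rest on retests at 20 µM and on dose response follow-up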
eIF4H FP inh: inhibitors of RNA binding by human eIF4H. Q15056. eIF4H fluorescence polarization binding assay. inhibition, % at 35 µM. 290,000 tested, 0.94% active. AID 2012;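 further: calls also rest on retests at 20 µM and on dose response follow-up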
PABP1 MLLE inh: inhibitors of microRNA-mediated deadenylation, human PABP1 MLLE binding. GST-MLLE / FITC-PAM2 fluorescence polarization. inhibition, % at 20 µM. 360,000 tested, 0.36% active; in the data active means inhibition above about 35%, passing the limit was not always enough
Hits are given with their value; 0 = inactive; - = no result shown; + = active, no number. Unless noted, how the calls were made is not given here.

SMILES | ABCB6 inh 2 | AI-2 QS modul | PHOSPHO1 block | PABP polyA inh | eIF4H FP inh | PABP1 MLLE inh
Cc1ccc2nc(C(C)(C)C)c(Cc3cccc(Cl)c3)n2c1 | 0 | - | - | - | - | 0
COc1ccc(C(=O)Nc2ccc(S(=O)(=O)Nc3ncccn3)cc2)cc1OC | 0 | 0 | 60 | 0 | 0 | 0
Cc1cc(C(=O)CSc2nnnn2C)c(C)n1CCc1ccc(Cl)cc1 | 0 | - | 81.6 | 0 | 0 | 0
Cc1cc(N2CCN(C(=O)c3ccco3)CC2)c2ccccc2n1 | 0 | 0 | 0 | 0 | 0 | 0
CCN=C1Sc2nc3ccc(OCC)cc3cc2CN1CCOC | 0 | 0 | 72 | 0 | 0 | 0
CC(C)CNC(=S)NNC(=O)c1csc2c1CCC(C)C2 (stereo not given) | 0 | 0 | 84 | 0 | 0 | 0
Cc1cccc(N2CCN(C(=O)Cc3cn(C)c4ccccc34)CC2)c1C | 0 | 0 | 0 | + | 112.2 | 0
Cc1ccc(NC(=O)C2CCN(S(=O)(=O)c3ccc4c(c3)CC(C)N4C(=O)C3CCC3)CC2)nc1 (stereo not given) | 0 | 0 | 75 | 0 | 0 | 0
O=C(Cc1ccc(Cl)cc1)N/N=C/c1ccccc1 | 0 | 0 | 0 | 0 | 0 | 0
CCN(CC)c1ccc(-c2n[nH]c(=S)n2-c2ccccc2)cc1 | 0 | 0 | 0 | 0 | 3.4 | 0
O=C(N/N=C/c1cn(Cc2ccccc2)c2ccccc12)c1cc(O)cc(O)c1 | 0 | 0 | 0 | 0 | 62 | 0
C#CCSc1nc(-c2ccccc2)cc(C(F)(F)F)c1C#N | 0 | 0 | 0 | 0 | 0 | 0
COc1ccccc1Cn1nnc2c(=O)[nH]c(C3CCN(C(=O)c4ccc(F)cc4)CC3)nc21 | 0 | 0 | 0 | 0 | 0 | 0
CCCN(C)C1CN(Cc2cn(CCCC(=O)OC)nn2)S(=O)(=O)C1 (stereo not given) | 0 | - | - | - | - | -
COc1ccc(Cl)cc1-c1cc(C(=O)NCc2cccc(C(F)(F)F)c2)[nH]n1 | 0 | - | - | - | - | 0
CCc1nn(C)c2c(=O)c(=O)c2n(C)[nH]1 | 0 | 0 | 0 | + | 99 | 0
CCCCOc1ccc(S(=O)(=O)NC(=O)C2(C)CCN2C(=O)CCc2ccccc2)cc1 (stereo not given) | 0 | - | - | - | - | 0
CCOC(=O)[C@]12CCC=C1N(Cc1cccc3ccccc13)C(=O)[C@H](CC(=O)NCCC(C)C)C2 | 0 | - | - | - | - | -
CC1=NN(CCC#N)C(=O)/C1=C/c1ccc(N(C)C)cc1 | 0 | 0 | 0 | 0 | 77 | 0
C=C(C)CSc1nnc([C@@H]2CCCN2)o1 | 0 | 0 | 0 | 0 | 0 | 0
O=c1c2ccccc2nc2n1CCc1ccc(Br)cc1-2 | 0 | - | - | - | - | 0
CC(C)(C)c1ccc(OCC(O)CSc2ncn[nH]2)cc1 (stereo not given) | 0 | 0 | 80 | 0 | 0 | 0
O=C(O)c1ccc(NCc2ccc3c(c2)OCO3)cc1 | 0 | -92 | 0 | 0 | 0 | 0
Cc1ccc(F)cc1C(=O)N1CCCCC1c1cc(C(=O)NC(C)C)no1 (stereo not given) | 0 | - | - | - | - | 0
C#CCn1cc(CNC[C@H]2O[C@@H](n3cnc4c(=O)[nH]c(N)nc43)[C@H](O)[C@@H]2O)c2ccccc21 | 0 | - | - | - | - | 0
SMILES | ABCB6 inh 2 | AI-2 QS modul | PHOSPHO1 block | PABP polyA inh | eIF4H FP inh | PABP1 MLLE inh
Cc1ccc[n+](-c2[nH]c(=O)sc2/C=N/N=C(\[O-])c2cccnc2)c1 | 0 | 0 | 0 | 0 | 0 | 0
CCNC(=O)C1CCCN(C(=O)Cc2ccc3ccccc3c2)CC1 (stereo not given) | 0 | - | - | - | - | 0
O=C(Nc1nnc(C2CCCO2)s1)c1cccs1 (stereo not given) | 0 | 0 | 0 | 0 | 0 | 0
CN(C)C=NC1=NN(c2cccc(C(F)(F)F)c2)CC1 | 0 | 0 | 97 | 0 | 0 | 0
Cc1ccc(S(=O)(=O)/C(C#N)=C/c2c(N3CCN(C)CC3)nc3c(C)cccn3c2=O)cc1 | 0 | 0 | 0 | 0 | 52 | 0
Cc1ccnc(NC(=O)c2cc([N+](=O)[O-])cc([N+](=O)[O-])c2)c1 | 0 | 0 | 64.7 | 0 | 0 | 0
C#CCSc1nnc(-c2ccc(OC)cc2)o1 | 0 | 0 | 69 | 0 | 0 | 0
COCCn1c(=NC(=O)c2ccc3c(c2)OCO3)c(C#N)cc2c(=O)n3cccc(C)c3nc21 | - | 0 | 0 | 0 | 0 | -
CCCCn1c(=NC(=O)c2ccc3c(c2)OCO3)c(C#N)cc2c(=O)n3cccc(C)c3nc21 | 0 | - | 0 | + | 81 | 0
CC(=O)Nc1ccc(NC(=O)CCC(=O)OCC(=O)c2ccc(C)c([N+](=O)[O-])c2)cc1 | 0 | 0 | 0 | 0 | 0 | 0
Cc1ccc(-c2ccc(/C=N\NC(=O)c3cc4c(ccc5ccccc54)o3)o2)cc1[N+](=O)[O-] | 0 | 0 | 0 | 0 | 0 | 0
CC(C)(C)OC(=O)N1CCCN(C(c2ccnc3ccccc23)c2nnnn2-c2ccc3c(c2)OCCO3)CC1 (stereo not given) | 0 | - | - | - | - | -
COc1ccc2sc(NC(=O)c3ccco3)nc2c1 | 0 | 0 | 96 | 0 | 0 | 0
